According to the supplement of paper PMC12494721:
Counter-ions that a name gives are not always drawn.

How the values were obtained:
Conditions in all cases: incubation time: 27 h, anaerobic, 37 °C;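 for the amine columns active = adjusted P below 0.05 in both replicates with a change the same way and a mean fold change under 0.8 or over 1.25; inactive = the rest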
[1] = system: Clostridium sporogenes DSM 1664; assay: growth (OD595) fold change vs plate DMSO controls (fold change (ratio)); higher = more growth
Method in brief: (§1)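 Anaerobic mGAM cultures in 96-well plates were grown for 27 h at 37 °C, and absorbance was then read at 595 nm. After blank and compound background correction with 20 µM compound solutions in water, a calibration factor of 5 gave OD. Growth is the fold change relative to the median of each plate's DMSO controls. Values are means of 2 biological replicates, with fold changes above 1.5 set to NA.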

Escherichia coli IAI1 [2] = assay: as above
Method in brief: as §1

[3] = system: Klebsiella aerogenes DSM 30053; assay: as above
Method in brief: as §1

[4] = system: Ruminococcus gnavus DSM 108212; assay: as above
Method in brief: as §1

[5] = system: Klebsiella aerogenes DSM 30053; assay: fold change of Histamine concentration vs plate DMSO controls (fold change (ratio)); higher = more amine produced, active = hit call of the paper (significant change in both replicates, either direction)
Method in brief: (§2)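 Anaerobic mGAM cultures of four gut bacterial strains were grown at 37 °C for 27 h in 80 µL wells, starting at OD 0.1 before 1:1 dilution. Compounds were at 20 µM final (sweeteners 50 µM). Whole cultures were extracted with cold acetonitrile/methanol containing 0.1% formic acid and centrifuged. Amines were quantified by LC–triple-quadrupole MS (dynamic MRM) against external calibration curves and drift-corrected within batch. Each value is the fold change versus plate DMSO controls, averaged over 2 biological replicates.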

[6] = system: Clostridium sporogenes DSM 1664; assay: fold change of Tryptamine concentration vs plate DMSO controls (fold change (ratio)); higher = more amine produced, active = hit call of the paper (significant change in both replicates, either direction)
Method in brief: as §2

[7] = system: Ruminococcus gnavus DSM 108212; assay: as above
Method in brief: as §2

Escherichia coli IAI1 [8] = assay: fold change of Putrescine concentration vs plate DMSO controls (fold change (ratio)); higher = more amine produced, active = hit call of the paper (significant change in both replicates, either direction)
Method in brief: as §2

[9] = system: Klebsiella aerogenes DSM 30053; assay: as above
Method in brief: as §2

Escherichia coli IAI1 [10] = assay: fold change of Cadaverine concentration vs plate DMSO controls (fold change (ratio)); higher = more amine produced, active = hit call of the paper (significant change in both replicates, either direction)
Method in brief: as §2

[11] = system: Klebsiella aerogenes DSM 30053; assay: as above
Method in brief: as §2

[12] = system: Ruminococcus gnavus DSM 108212; assay: fold change of 2-Phenylethylamine concentration vs plate DMSO controls (fold change (ratio)); higher = more amine produced, active = hit call of the paper (significant change in both replicates, either direction)
Method in brief: as §2

SMILES | growth [1] | growth (Escherichia coli IAI1 [2]) | growth [3] | growth [4] | fold change of Histamine concentration [5] | fold change of Tryptamine concentration [6] | fold change of Tryptamine concentration [7] | fold change of Putrescine concentration (Escherichia coli IAI1 [8]) | fold change of Putrescine concentration [9] | fold change of Cadaverine concentration (Escherichia coli IAI1 [10]) | fold change of Cadaverine concentration [11] | fold change of 2-Phenylethylamine concentration [12]
CCOc1ccc2nc3cc(N)ccc3c(N)c2c1 [Ethacridine lactate] (20 µM) | 0.937 | 0.981 | 0.974 | 0.954 | 0.985 (inactive) | 1.07 (inactive) | 0.856 (inactive) | 1.14 (inactive) | 1.01 (inactive) | 1.12 (inactive) | 0.993 (inactive) | 0.837 (inactive)
CC(C)NC(=N)NC(=N)Nc1ccc(Cl)cc1 [Proguanil hydrochloride] (20 µM) | 0.986 | 0.955 | 0.964 | 0.969 | 1.06 (inactive) | 1.04 (inactive) | 1.03 (inactive) | 1.09 (inactive) | 0.997 (inactive) | 0.868 (inactive) | 0.979 (inactive) | 1.02 (inactive)
CNC[C@H](O)[C@@H](O)[C@H](O)[C@H](O)CO [Meglumine] (20 µM) | 0.956 | 1.07 | 1.05 | 0.994 | 0.883 (inactive) | 1.04 (inactive) | 1.02 (inactive) | 1.25 (inactive) | 0.979 (inactive) | 0.99 (inactive) | 1.06 (inactive) | 0.998 (inactive)
CN(C)c1cc(NC(=O)CNC(C)(C)C)c(O)c2c1C[C@H]1C[C@H]3[C@H](N(C)C)C(=O)C(C(N)=O)=C(O)[C@@]3(O)C(=O)C1=C2O [Tigecycline] (20 µM) | 0.926 | 1.12 | 1.18 | 1.19 | 0.865 (inactive) | 0.964 (inactive) | 1.08 (inactive) | 1.08 (inactive) | 0.991 (inactive) | 0.967 (inactive) | 1.03 (inactive) | 1.13 (inactive)
CN(C)CCOc1ccc(/C(=C(/CCCl)c2ccccc2)c2ccccc2)cc1 [Toremifene] (20 µM) | 1.18 | 1.1 | 1.15 | 0.943 | 0.943 (inactive) | 1.02 (inactive) | 0.647 (active) | 0.998 (inactive) | 0.975 (inactive) | 0.98 (inactive) | 1.04 (inactive) | 0.871 (inactive)
CCc1cc(Cl)c(OC)c(C(=O)NC[C@@H]2CCCN2CC)c1O [(S,-) Eticlopride hydrochloride] (20 µM) | 0.973 | 0.985 | 1.02 | 0.979 | 1.04 (inactive) | 0.99 (inactive) | 0.88 (inactive) | 0.975 (inactive) | 1.02 (inactive) | 1.01 (inactive) | 0.985 (inactive) | 0.939 (inactive)
CCN(CC)CCNC(=O)c1cc(Br)c(N)cc1OC [Bromopride] (20 µM) | 0.874 | 1.03 | 1.05 | 1.12 | 1.01 (inactive) | 1 (inactive) | 1 (inactive) | 1.02 (inactive) | 0.998 (inactive) | 0.967 (inactive) | 1.01 (inactive) | 1.02 (inactive)
CC1(C)O[C@@H]2C[C@H]3[C@@H]4C[C@H](F)C5=CC(=O)C=C[C@]5(C)[C@H]4[C@@H](O)C[C@]3(C)[C@]2(C(=O)CO)O1 [Flunisolide] (20 µM) | 0.942 | 0.993 | 1.03 | 0.998 | 0.949 (inactive) | 1.03 (inactive) | 1.19 (inactive) | 1.05 (inactive) | 1.05 (inactive) | 1.07 (inactive) | 1.09 (inactive) | 1.51 (inactive)
CN(Cc1ccc(C(C)(C)C)cc1)Cc1cccc2ccccc12 [Butenafine hydrochloride] (20 µM) | 1.12 | 1.04 | 0.979 | 0.838 | 1.11 (inactive) | 0.918 (inactive) | 0.96 (inactive) | 1.05 (inactive) | 1.01 (inactive) | 1.02 (inactive) | 0.992 (inactive) | 1.03 (inactive)
COc1cc(C(=O)N2CCOCC2)cc(OC)c1OC [Trimetozine] (20 µM) | 0.932 | 0.972 | 0.986 | 1.05 | 0.989 (inactive) | 1.05 (inactive) | 1.04 (inactive) | 1.12 (inactive) | 0.998 (inactive) | 0.99 (inactive) | 1 (inactive) | 1.04 (inactive)
CCOC(=O)C(C)(N)Cc1cc(I)c(Oc2cc(I)c(O)c(I)c2)c(I)c1 (centres undefined) [Etiroxate hydrochloride] (20 µM) | 1.06 | 1.02 | 1.02 | 1.14 | 1.04 (inactive) | 1.03 (inactive) | 0.923 (inactive) | 0.951 (inactive) | 0.99 (inactive) | 0.958 (inactive) | 1 (inactive) | 1.01 (inactive)
Nc1ccc(S(N)(=O)=O)cc1 [Sulfanilamide] (20 µM) | 0.877 | 1.03 | 0.987 | 1.15 | 0.919 (inactive) | 1.12 (inactive) | 1.11 (inactive) | 0.908 (inactive) | 0.951 (inactive) | 0.919 (inactive) | 1.03 (inactive) | 1.15 (inactive)
Cc1c(Nc2ncccc2C(=O)O)cccc1C(F)(F)F [Flunixin meglumine] (20 µM) | 0.944 | 1.04 | 1.05 | 1.15 | 0.909 (inactive) | 1.03 (inactive) | 0.992 (inactive) | 1.07 (inactive) | 0.959 (inactive) | 1.01 (inactive) | 1 (inactive) | 1.02 (inactive)
O=c1[nH]c(=O)n([C@H]2C[C@H](O)[C@@H](CO)O2)cc1C(F)(F)F [Trifluridine] (20 µM) | 1.14 | 1.04 | 0.99 | 0.913 | 1.09 (inactive) | 1.02 (inactive) | 1.07 (inactive) | 0.948 (inactive) | 0.972 (inactive) | 1.04 (inactive) | 0.975 (inactive) | 1.11 (inactive)
COc1ccnc(C[S+]([O-])c2nc3cc(OC(F)F)ccc3[nH]2)c1OC (centres undefined) [Pantoprazole sodium] (20 µM) | 1.18 | 1.22 | 1 | 0.958 | 0.936 (inactive) | 1.05 (inactive) | 1.05 (inactive) | 1.25 (inactive) | 1.01 (inactive) | 0.98 (inactive) | 1.02 (inactive) | 1.07 (inactive)
CCNC(=O)CCC/C=C\C[C@@H]1[C@@H](/C=C/[C@@H](O)CCc2ccccc2)[C@H](O)C[C@@H]1O [Bimatoprost] (20 µM) | 1.07 | 1.06 | 1.02 | 1 | 1.05 (inactive) | 1.02 (inactive) | 0.954 (inactive) | 1.02 (inactive) | 1.03 (inactive) | 1.04 (inactive) | 0.997 (inactive) | 0.919 (inactive)
NC1CCN(c2c(F)cc3c(=O)c(C(=O)O)cn(C4CC4)c3c2Cl)C1 (centres undefined) [Clinafloxacin] (20 µM) | 0.00892 | 0.0142 | 0.102 | 0.356 | 0.118 (active) | 0.0514 (active) | 0.337 (active) | 0.703 (inactive) | 0.647 (active) | 0.233 (active) | 0.942 (inactive) | 0.36 (active)
CC1c2cccc(O)c2C(O)=C2C(=O)C3(O)C(O)=C(C(N)=O)C(=O)C(N(C)C)C3C(O)C21 (centres undefined) [Doxycycline hydrochloride] (20 µM) | 0.0027 | 0.0209 | 0.241 | 0.613 | 0.459 (inactive) | 0.0313 (active) | 0.225 (active) | 0.219 (active) | 0.659 (active) | 0.412 (active) | 0.724 (active) | 0.288 (active)
c1ccc2c(c1)CCCC2C1=NCCN1 (centres undefined) [Tetrahydrozoline hydrochloride] (20 µM) | 0.99 | 0.997 | 1.01 | 0.897 | 0.99 (inactive) | 1.01 (inactive) | 0.993 (inactive) | 1.04 (inactive) | 0.992 (inactive) | 0.966 (inactive) | 1 (inactive) | 1.01 (inactive)
NS(=O)(=O)c1cc2c(cc1Cl)NC(C(Cl)Cl)NS2(=O)=O (centres undefined) [Trichlormethiazide] (20 µM) | 1.14 | 1.08 | 1.01 | 1.07 | 1.05 (inactive) | 1.05 (inactive) | 1.03 (inactive) | 1.11 (inactive) | 1.02 (inactive) | 1.03 (inactive) | 0.984 (inactive) | 1.01 (inactive)
Clc1ccc(C(c2ccccc2Cl)C(Cl)Cl)cc1 (centres undefined) [Mitotane] (20 µM) | 1.01 | 1.04 | 1.03 | 1.34 | 1.01 (inactive) | 0.997 (inactive) | 1.01 (inactive) | 1.03 (inactive) | 1 (inactive) | 1.03 (inactive) | 1.01 (inactive) | 1.03 (inactive)
CN(N=O)C(=O)N[C@H]1C(O)O[C@H](CO)[C@@H](O)[C@@H]1O (mixture of isomers) [Streptozotocin] (20 µM) | 1.04 | 1.19 | 1 | 0.279 | 0.835 (inactive) | 0.798 (inactive) | 0.312 (active) | 1.04 (inactive) | 0.962 (inactive) | 1.31 (active) | 0.993 (inactive) | 0.376 (inactive)
